# From the supplement of paper PMC10477191
# ± gives the standard deviation of the averaged measurements.
# Tested on: Drosophila virilis antennal basiconic sensillum AB4
# Assay: odor-evoked OSN spike response (post minus pre-stimulus); higher = stronger neuronal excitation
# Details: odor dilution: 10^-4
# Experimental: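 Single sensillum recordings from antennal basiconic sensilla of D. virilis. A 500 ms pulse of odorant (10^-4 in mineral oil or DMSO) was delivered; the response is the change in spike frequency between the 1 s pre- and post-stimulus windows (spikes/s).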
row,Structure (SMILES),odor-evoked OSN spike response [spikes/s]
1,C[C@H]1CCC[C@@]2(C)CCCC[C@]12O [geosmin],102 ± 21
